For orientation: AC50 means the midpoint of the concentration-response curve, whichever way the signal moves.

40 molecules from PubChem BioAssay (EPA / NIEHS) can be followed below.

The source made the active and inactive calls. Rule for the calls: active = hit-call score of the fitted dose curve at least 0.9, where 1 is the maximum; inactive = score below 0.9.

Chain of Hypoxia-inducible factor 1-alpha (Homo sapiens) (Q16665 whole entry, looked up): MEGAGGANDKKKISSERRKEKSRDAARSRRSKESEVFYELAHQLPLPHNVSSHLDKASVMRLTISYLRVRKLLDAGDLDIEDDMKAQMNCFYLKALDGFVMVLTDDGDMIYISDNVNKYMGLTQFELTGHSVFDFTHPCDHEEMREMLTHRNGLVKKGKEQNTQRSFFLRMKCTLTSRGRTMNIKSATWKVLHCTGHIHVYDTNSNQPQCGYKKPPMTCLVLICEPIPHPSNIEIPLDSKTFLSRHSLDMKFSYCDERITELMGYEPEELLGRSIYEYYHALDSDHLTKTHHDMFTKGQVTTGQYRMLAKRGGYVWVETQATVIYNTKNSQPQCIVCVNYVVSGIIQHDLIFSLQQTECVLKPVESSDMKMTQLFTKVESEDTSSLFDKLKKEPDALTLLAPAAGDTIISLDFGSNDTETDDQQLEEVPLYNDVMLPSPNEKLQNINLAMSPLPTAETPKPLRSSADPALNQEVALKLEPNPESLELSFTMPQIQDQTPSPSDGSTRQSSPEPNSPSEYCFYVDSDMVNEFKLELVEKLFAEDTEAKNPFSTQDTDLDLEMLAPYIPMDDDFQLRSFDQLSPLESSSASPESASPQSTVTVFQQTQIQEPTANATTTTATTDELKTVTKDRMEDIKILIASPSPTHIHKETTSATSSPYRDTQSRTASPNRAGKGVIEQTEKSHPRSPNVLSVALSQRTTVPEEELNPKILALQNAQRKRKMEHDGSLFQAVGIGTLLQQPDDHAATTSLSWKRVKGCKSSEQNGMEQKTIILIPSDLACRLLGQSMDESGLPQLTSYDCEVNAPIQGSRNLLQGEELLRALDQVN

The test addresses Hypoxia-inducible factor 1-alpha (Homo sapiens) (UniProt Q16665). Kind of test: ATG_HIF1a_CIS: Attagene CIS-FACTORIAL HepG2 Assay for human Hypoxia Inducible Factor 1 (HIF1A) (AID 2282951). Particulars: HepG2 Attagene cis-factorial HIF1a reporter transcription; actives raise or lower the signal. Here is the method: ATG_CIS is a cell-based, multiplexed-readout assay that uses HepG2, a human liver cell line, with measurements taken at 24 hours after chemical dosing in a 24-well plate.ATG_HIF1a_CIS is one of 52 assay component(s) measured or calculated from the ATG_CIS assay. It is designed to make measurements of mRNA induction, a form of inducible reporter, as detected with fluorescence intensity signals by Reverse transcription polymerase chain reaction (RT-PCR) and Capillary electrophoresis technology.Data from the assay component ATG_HIF1a_CIS was analyzed into 1 assay endpoint. This assay endpoint, ATG_HIF1a_CIS, was analyzed with bidirectional fitting relative to DMSO as the negative control and baseline of activity. Using a type of inducible reporter, measures of mRNA for gain or loss-of-signal activity can be used to understand the reporter gene at the transcription factor-level as they relate to the gene HIF1A. Furthermore, this assay endpoint can be referred to as a primary readout, because this assay has produced multiple assay endpoints where this one serves a reporter gene function. To generalize the intended target to other relatable targets, this assay endpoint is annotated to the dna binding intended target family, where the subfamily is basic helix-loop-helix protein.
Human liver HepG2 cells are transiently transfected with multiple reporter transcription units (MRTUs) in 6-well plates using FuGene 6 reagent (Roche; 3 ml FuGene/1 mg DNA). The MRTU constructs are regulated by a cis-regulating element (promoter). […] A major difference between the CIS and TRANS system is that in CIS activities of endogenous TFs are measured, whereas the TRANS assay evaluates changes in activities of exogenous, chimeric NR-Gal4 proteins. […] At the end of 24 hour incubation, total RNA was isolated using TriZol reagent (Invitrogen). The isolated RNA is then reverse-transcribed using oligo(dT) primer and Mo-MLV reverse transcriptase (Invitrogen) with DNAse I (Ambion) treatment for 30 min. The one-tenth of the produced cDNA was amplified by PCR using Taq DNA polymerase (Invitrogen) and two reporter sequence-specific primers. The PCR products were fluorescently labeled by primer extension with 6-arboxyfluorescein (6-FAM) 5'-labeled reporter sequence-specific primer (2 min at 95 C, 20 s at 68 C and 10 min at 72 C) and these products were digested with 5U of HpaI (New England Biolabs) for 2h at 37 C. The fragments were purified using Qiaquick PCR columns (Qiagen), analyzed on an ABI 3130xL genetic analyzer (Applied Biosystems) with peak positions identified by using a set of X-rhodamine (ROX)-labeled MapMarker1000 molecular weight standards (BioVentures). The raw capillary electrophoresis data was processed using Attagraph software (Attagene).
For `Cc1ncc([N+](=O)[O-])n1C`, the result was inactive.
The same measure, in the same setting: as for `O=C(O)c1cccc(C(F)(F)F)c1`, the entry is “inactive”; as for `CCCCCCCCCCCCOCCO`, “inactive”.
For the molecule `CC(C)[C@@H]1CC[C@@H](C)CC1=O`, the AC50 was 38.4 µM (active).
As to `CC(=O)C=CC1=C(C)CCCC1(C)C`, the call was inactive.
The same measure, in the same setting: as for `CC(C)[C@H]1CC[C@@H](C)CC1=O`, the entry is “inactive”.
The same measure, in the same setting: the result for `CCCCCCC#CC(=O)OC` reads “inactive”.
Same read-out and setting: the result for `c1ccc2sc(SN(C3CCCCC3)C3CCCCC3)nc2c1` reads “inactive”; that for `CC1(C)OC[C@@H]2O[C@@]3(C(=O)O)OC(C)(C)O[C@H]3[C@@H]2O1`, “inactive”.
With `C=C(C)C(=O)OCc1ccccc1`, the result was inactive.
For the molecule `CC(C)=CCC[C@](C)(O)[C@@H]1CC=C(C)CC1`, the call was inactive.
`CN(C)CCOCCN(C)C`: the result was inactive.
In the case of `CC(C)=CCO`, the result was inactive.
Still for that read-out and setting: as for `CC(=O)O[C@H](CC(=O)[O-])C[N+](C)(C)C`, the entry is “inactive”.
The same measure, in the same setting: as for `O=S(=O)(O)c1cccc2c(S(=O)(=O)O)cccc12`, the entry is “inactive”; as for `Cc1cccc(C)c1[N+](=O)[O-]`, “inactive”; as for `CCCCCCCCCCCCCOS(=O)(=O)O`, “inactive”.
The same measure, in the same setting: as for `CC(=O)[O][Al][O]C(C)=O`, the entry is “inactive”; as for `CC[Si](OC(C)=O)(OC(C)=O)OC(C)=O`, “inactive”.
With `CCCCCC=CCC(=O)OC`, the outcome was inactive.
Take `O=C(Nc1ccccc1)c1cc([N+](=O)[O-])ccc1Cl`: the concentration at half-maximal activity (AC50) was 24.1 µM (active).
As for `O=C1CCCCCCCCCCCCCCO1`, the molecule was classed as inactive.
Still for that read-out and setting: the result for `C[C@H]1C[C@H]2[C@@H]3CCC4=CC(=O)C=C[C@]4(C)[C@@]3(F)[C@@H](O)C[C@]2(C)[C@@]1(O)C(=O)COP(=O)(O)O` reads “inactive”.
Still for that read-out and setting: as for `CC(C)=CCC/C(C)=C/COC=O`, the entry is “inactive”.
Still for that read-out and setting: the result for `CCCCCCCCCCCCCC(=O)O` reads “inactive”; that for `Cc1ccc(C=O)cc1`, “inactive”.
Turning to `O=C(OCc1ccccc1)C(=O)OCc1ccccc1`, the outcome was inactive.
Same read-out and setting: the result for `c1ccc2[nH]ccc2c1` reads “inactive”.
On the same count and under the same terms, as for `C=C(C)C(=O)Nc1ccc(Cl)c(Cl)c1`, the entry is “inactive”; as for `CC(C)Oc1ccccc1O`, “inactive”.
In the case of `Cc1cccc(C)c1C`, the molecule was classed as inactive.
Same read-out and setting: the result for `Cc1cc(C2(c3cc(C)c(O)cc3C)OS(=O)(=O)c3ccccc32)c(C)cc1O` reads “inactive”; that for `O=C1C(c2[nH]c3ccc(S(=O)(=O)O)cc3c2O)=Nc2ccc(S(=O)(=O)O)cc21`, “inactive”.
Take `O=Nc1ccc(Nc2ccccc2)cc1`: the AC50 was 33.4 µM (active).
With `N#Cc1ccccc1`, the molecule was classed as inactive.
On the same count and under the same terms, the result for `CCCCOCCOCCSC#N` reads “inactive”.
Take `CCCCC/C=C/C=C/C=O`: the half-maximal activity concentration (AC50) is 100 µM (active).
In the case of `CCOC(=O)c1ccccc1OC`, the molecule was classed as inactive.
Still for that read-out and setting: as for `CCCCCCCCCCCCSC`, the entry is “inactive”; as for `C=C[C@@H](C)CCC=C(C)C`, “inactive”.
